Test [1] can be described thus: ATG_M_06_TRANS: Attagene TRANS-FACTORIAL HepG2 Assay for M06 Transcription Factor (Internal Marker) (AID 2282983; active = hit-call score of the fitted dose curve at least 0.9, where 1 is the maximum). Particulars: HepG2 Attagene TRANS M06 internal marker reporter. Summed up:
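Measured by capillary electrophoresis of fluorescently labelled RT-PCR products, this endpoint reflects reporter mRNA in HepG2 cells harbouring exogenous NR-GAL4 reporter constructs after 24 h exposure, with DMSO as baseline.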

Test [2] in a line: ATG_M_32_TRANS: Attagene TRANS-FACTORIAL HepG2 Assay for M32 Transcription Factor (Internal Marker) (AID 2282984; active = hit-call score of the fitted dose curve at least 0.9, where 1 is the maximum;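 also: transcript level of a background control reporter unit measured by RT-PCR and capillary electrophoresis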). The following applies: HepG2 Attagene TRANS M32 internal marker reporter. In short, it runs like this: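 Measures reporter mRNA induction in human HepG2 liver cells after 24 h chemical treatment. Transcripts from transiently transfected GAL4-UAS reporter units are amplified, fluorescently labelled and sized by capillary electrophoresis; gain of signal relative to DMSO.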

In test [3] the target is Transcriptional activator Myb (Homo sapiens) (UniProt P10242). Nature of the test: ATG_Myb_CIS: Attagene CIS-FACTORIAL HepG2 Assay for human Myeloblastosis (Myb) Proto-Oncogene Transcription Factor (AID 2282986). The following applies: HepG2 Attagene CIS-FACTORIAL Myb reporter transcription; actives raise or lower the signal. Summed up: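 Reporter mRNA is quantified by RT-PCR and capillary electrophoresis 24 h after dosing HepG2 cells transfected with cis-regulated reporter units, which track endogenous transcription factor activity. Gain and loss of signal are fitted versus DMSO baseline.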
Chain of Transcriptional activator Myb (Homo sapiens) (P10242 whole entry, looked up): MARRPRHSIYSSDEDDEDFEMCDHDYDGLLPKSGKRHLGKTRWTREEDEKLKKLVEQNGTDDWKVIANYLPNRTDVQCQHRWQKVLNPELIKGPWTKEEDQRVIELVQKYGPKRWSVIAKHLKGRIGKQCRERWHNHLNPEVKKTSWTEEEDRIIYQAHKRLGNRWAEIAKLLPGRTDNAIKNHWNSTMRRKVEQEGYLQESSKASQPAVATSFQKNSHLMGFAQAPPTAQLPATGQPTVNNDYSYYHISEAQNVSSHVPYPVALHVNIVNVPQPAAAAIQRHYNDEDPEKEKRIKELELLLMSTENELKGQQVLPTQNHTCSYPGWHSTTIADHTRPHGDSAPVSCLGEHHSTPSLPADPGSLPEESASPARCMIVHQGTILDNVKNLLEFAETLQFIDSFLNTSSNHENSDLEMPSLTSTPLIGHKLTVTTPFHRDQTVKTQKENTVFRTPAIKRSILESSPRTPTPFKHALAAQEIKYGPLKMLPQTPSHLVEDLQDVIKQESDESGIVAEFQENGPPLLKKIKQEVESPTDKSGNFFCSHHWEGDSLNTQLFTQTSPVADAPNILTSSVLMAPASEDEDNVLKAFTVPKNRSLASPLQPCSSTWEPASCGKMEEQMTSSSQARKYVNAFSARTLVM

Test [4] addresses Nuclear respiratory factor 1 (Homo sapiens) (UniProt Q16656). The test can be described thus: ATG_NRF1_CIS: Attagene CIS-FACTORIAL HepG2 Assay for human Nuclear Respiratory Factor 1 (NRF1) Orphan Gene (AID 2282987). The following applies: HepG2 NRF1 cis-element reporter, Attagene multiplex; actives raise or lower the signal. Summed up:
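Endogenous NRF1-driven reporter transcription in transfected HepG2 cells after 24 h treatment. Readout: RT-PCR products, 6-FAM labelled and resolved by capillary electrophoresis; changes fitted both directions relative to DMSO.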

A short description of test [5]: ATG_NFI_CIS: Attagene CIS-FACTORIAL HepG2 Assay for human Nuclear Factor I (NFI) (AID 2282989). Particulars: HepG2 cis-regulatory reporter, NFI response element transcription; actives raise or lower the signal. In short, it runs like this:
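Transfected HepG2 liver cells, exposed 24 h, supplied total RNA for oligo(dT) reverse transcription and reporter-specific PCR. Labelled, HpaI-cut fragments were sized by capillary electrophoresis; DMSO set the baseline for bidirectional fitting.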

Test [6] addresses Myc proto-oncogene protein (Homo sapiens) (UniProt P01106). Nature of the test: ATG_Myc_CIS: Attagene CIS-FACTORIAL HepG2 Assay for human Myelocytomatosis (Myc) Proto-Oncogene Transcription Factor (AID 2282990). The following applies: HepG2, Attagene cis-reporter transcription factor activity; actives raise or lower the signal. In short, it runs like this:
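After 24 h chemical treatment of HepG2 cells carrying multiplexed cis-regulated reporter constructs, reporter transcripts quantified by RT-PCR and capillary electrophoresis of fluorescent fragments. Gain or loss fitted against DMSO baseline.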

The nature of test [7]: ATG_NF_kB_CIS: Attagene CIS-FACTORIAL HepG2 Assay for human Nuclear Factor Kappa B (NF-kB) (AID 2282991). The following applies: HepG2 Attagene cis-factorial NF-kB reporter mRNA; actives raise or lower the signal. In short, it runs like this:
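Readout is reporter transcript level, gain or loss versus DMSO, measured 24 h post-dose via RT-PCR, fluorescent labelling and capillary electrophoresis. Human HepG2 liver cells carried transiently transfected CIS reporter constructs reflecting endogenous factors.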

Test [8] can be described thus: ATG_NRF2_ARE_CIS: Attagene CIS-FACTORIAL HepG2 Assay for human Nuclear Factor Erythroid 2 Related Factor 2 (NFR2) response to Antioxidant Response Elements (ARE) (AID 2282992).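 As to AC50: reporter mRNA level measured by RT-PCR and capillary electrophoresis fluorescence.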 The following applies: HepG2 Attagene ARE/NRF2 reporter, transcription factor activity; actives raise or lower the signal. In short, it runs like this: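 Multiplexed reporter mRNA profiling in HepG2 after a 24 h chemical exposure. Curves fitted in both directions relative to DMSO negative control.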

Test [9] can be described thus: ATG_Oct_MLP_CIS: Attagene CIS-FACTORIAL HepG2 Assay for human Octamer-Binding Transcription Factor (Oct) (AID 2282993). The following applies: HepG2 Attagene cis-factorial Oct reporter, mRNA; actives raise or lower the signal. In short, it runs like this:
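Using HepG2 cells bearing transfected cis-reporter constructs, mRNA induction was read after 24 h by fluorescent RT-PCR and capillary electrophoresis, with DMSO defining baseline for gain- or loss-of-signal fits.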

Test [10] has as its target Cellular tumor antigen p53 (Homo sapiens) (UniProt P04637). Nature of the test: ATG_p53_CIS: Attagene CIS-FACTORIAL HepG2 Assay for human p53 Transcription Factor (AID 2282994). The following applies: HepG2 p53 cis-element reporter, Attagene mRNA; actives raise or lower the signal. In short, it runs like this:
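Multiplexed reporter mRNA assay in human HepG2 liver cells; cis-regulated units report endogenous factor activity. Values come from bidirectional curve fitting against DMSO negative control after 24 h treatment.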

Test [11] concerns the target Hepatocyte nuclear factor 4-alpha (Homo sapiens) (UniProt P41235). The test can be described thus: ATG_HNF4a_TRANS: Attagene TRANS-FACTORIAL HepG2 Assay for human Hepatocyte Nuclear Factor 4 alpha (HNF4a) (AID 2282982; active = hit-call score of the fitted dose curve at least 0.9, where 1 is the maximum). Particulars: HepG2 HNF4a transactivation reporter, mRNA readout. Summed up: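 Readout is fluorescent reporter-transcript fragments resolved by capillary electrophoresis after RT-PCR from HepG2 cells dosed for 24 h. Cells carried transfected GAL4-UAS reporter constructs measuring exogenous NR-GAL4 chimera activity; DMSO served as baseline.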

The target in test [12] is Nuclear receptor subfamily 4 group A member 2 (Homo sapiens) (UniProt P43354). The test can be described thus: ATG_NURR1_TRANS: Attagene TRANS-FACTORIAL HepG2 Assay for human Nuclear Receptor Related Protein 1 (NURR1) (AID 2282985; active = hit-call score of the fitted dose curve at least 0.9, where 1 is the maximum). Particulars: HepG2 Attagene TRANS reporter, mRNA readout. Summed up: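 Transient transfection of HepG2, human liver cells, with multiple GAL4-UAS reporter transcription units. Cells dosed 24 h, RNA isolated, reverse-transcribed, PCR-amplified, FAM-labelled, HpaI-digested, sized by capillary electrophoresis. DMSO served as negative control.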
Chain of Nuclear receptor subfamily 4 group A member 2 (Homo sapiens) (P43354 whole entry, looked up, the tested form may be a part): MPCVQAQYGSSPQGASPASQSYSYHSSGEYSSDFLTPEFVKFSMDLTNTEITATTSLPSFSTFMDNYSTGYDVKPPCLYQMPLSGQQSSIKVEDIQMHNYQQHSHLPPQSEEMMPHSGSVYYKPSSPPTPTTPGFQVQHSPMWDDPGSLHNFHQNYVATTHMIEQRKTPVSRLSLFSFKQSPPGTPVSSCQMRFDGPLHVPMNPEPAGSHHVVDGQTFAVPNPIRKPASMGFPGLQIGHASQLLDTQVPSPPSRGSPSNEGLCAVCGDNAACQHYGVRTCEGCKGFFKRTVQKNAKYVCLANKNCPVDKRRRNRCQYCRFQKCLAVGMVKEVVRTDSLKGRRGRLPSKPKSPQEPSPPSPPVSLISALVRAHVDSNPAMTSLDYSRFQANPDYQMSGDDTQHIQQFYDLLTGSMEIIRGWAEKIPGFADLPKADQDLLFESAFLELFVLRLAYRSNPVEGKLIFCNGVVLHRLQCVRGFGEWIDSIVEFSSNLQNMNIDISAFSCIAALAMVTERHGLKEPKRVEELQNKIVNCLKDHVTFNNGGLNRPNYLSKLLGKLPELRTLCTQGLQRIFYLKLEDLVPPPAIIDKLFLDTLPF

Test [13] can be described thus: BSK_3C_TissueFactor: BioMAP Diversity Plus: 3C Assay for Tissue Factor Biomarker Activity (AID 2282997). Particulars: BioMAP 3C HUVEC, tissue factor biomarker readout; actives raise or lower the signal. In short, it runs like this: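 Values derive from bidirectional curve fitting against DMSO of Tissue Factor ELISA signals, taken 24 h after dosing primary human umbilical vein endothelial cells.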

Test [14] is described as follows: BSK_3C_uPAR: BioMAP Diversity Plus: 3C Assay for Urokinase-type plasminogen activator receptor (uPAR) Biomarker Activity (AID 2282998). Particulars: BioMAP 3C HUVEC, uPAR biomarker ELISA; actives raise or lower the signal. In short, it runs like this: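 In this endothelial cell-based assay, human umbilical vein primary cells were treated with chemicals and harvested at 24 h. uPAR was quantified using ELISA, with gains or losses fitted relative to DMSO controls.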

The nature of test [15]: BSK_3C_VCAM1: BioMAP Diversity Plus: 3C Assay for Vascular cell adhesion molecule 1 (VCAM1) Biomarker Activity (AID 2282999). Particulars: BioMAP 3C HUVEC, VCAM1 ELISA, cytokine-stimulated; actives raise or lower the signal. In short, it runs like this: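 Endothelial cells from human umbilical vein are treated with test chemical. At 24 h, VCAM-1 is measured by ELISA, and responses in either direction are fitted relative to DMSO.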

The nature of test [16]: BSK_4H_Eotaxin3: BioMAP Diversity Plus: 4H Assay for Eotaxin 3 Biomarker Activity (AID 2283000).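 Also: CCL26 protein level quantified by ELISA in parallel with SRB cytotoxicity check.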 Particulars: primary human endothelial cells (HUVEC); actives raise or lower the signal. Summed up: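 Endothelial primary cells (human umbilical vein) exposed to compound for 24 h. ELISA detection of Eotaxin-3.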
The target in test [17] is human Peroxisome Proliferator-activated Receptor alpha (PPARa), PPARA (gene 5465) (UniProt Q07869). The test can be described thus: ATG_PPARa_TRANS: Attagene TRANS-FACTORIAL HepG2 Assay for human Peroxisome Proliferator-activated Receptor alpha (PPARa) (AID 2283001; active = hit-call score of the fitted dose curve at least 0.9, where 1 is the maximum). Summed up:
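Read-out is fluorescence of reporter cDNA fragments resolved by capillary electrophoresis after RT-PCR. Human HepG2 liver cells carried transfected PPARa-Gal4 chimera and GAL4-UAS reporter units, treated 24 h; activity scored as increase over DMSO.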

Test [18] has as its target human Peroxisome Proliferator-activated Receptor delta (PPARd), PPARD (gene 5467) (UniProt Q03181). The test can be described thus: ATG_PPARd_TRANS: Attagene TRANS-FACTORIAL HepG2 Assay for human Peroxisome Proliferator-activated Receptor delta (PPARd) (AID 2283002; active = hit-call score of the fitted dose curve at least 0.9, where 1 is the maximum). In short, it runs like this: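 Read-out is induced reporter mRNA, quantified by RT-PCR with fluorescent labelling and capillary electrophoresis after 24 h dosing. Cells are HepG2 transiently carrying multiple GAL4-UAS reporter units driven by exogenous NR-GAL4 chimeras; DMSO serves as baseline.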

Read-out in test [19]: Intercellular Adhesion Molecule 1 (ICAM1), ICAM1 (gene 3383)
The test can be described thus: BSK_3C_ICAM1: BioMAP Diversity Plus: 3C Assay for Intercellular Adhesion Molecule 1 (ICAM1) Biomarker Activity (AID 2283003). Particulars: primary human endothelial cells (HUVEC); actives raise or lower the signal. In short, it runs like this:
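ICAM-1 levels measured by ELISA after HUVEC cultures in the 3C system had been dosed for 24 h. Gain or loss of signal relative to DMSO was fitted in both directions.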

Inconclusive results are not listed. Where a structure was tested more than once in an assay, its records may differ in their call. Activity calls are given as the source filed them. The calls were made as follows, unless noted: active = hit-call score of the fitted dose curve at least 0.9, where 1 is the maximum; inactive = score below 0.9.

Results on 13 molecules are retold here after PubChem BioAssay (EPA / NIEHS).

Chain of human Peroxisome Proliferator-activated Receptor alpha (PPARa), PPARA (gene 5465) (Q07869 whole entry, looked up, the tested form may be a part): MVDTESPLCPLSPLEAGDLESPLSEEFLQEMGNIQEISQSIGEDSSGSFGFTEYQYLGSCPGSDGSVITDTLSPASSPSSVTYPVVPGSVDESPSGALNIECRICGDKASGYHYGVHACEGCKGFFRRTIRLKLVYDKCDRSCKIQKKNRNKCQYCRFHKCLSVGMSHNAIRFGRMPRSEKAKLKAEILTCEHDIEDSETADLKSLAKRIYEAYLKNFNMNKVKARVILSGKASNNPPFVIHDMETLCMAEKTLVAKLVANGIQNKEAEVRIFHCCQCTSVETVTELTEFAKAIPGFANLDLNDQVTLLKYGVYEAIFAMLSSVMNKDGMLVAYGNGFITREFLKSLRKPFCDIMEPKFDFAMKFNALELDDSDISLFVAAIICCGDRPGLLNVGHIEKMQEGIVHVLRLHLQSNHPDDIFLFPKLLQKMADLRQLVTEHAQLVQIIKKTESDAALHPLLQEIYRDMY
Chain of Nuclear respiratory factor 1 (Homo sapiens) (Q16656 whole entry, looked up): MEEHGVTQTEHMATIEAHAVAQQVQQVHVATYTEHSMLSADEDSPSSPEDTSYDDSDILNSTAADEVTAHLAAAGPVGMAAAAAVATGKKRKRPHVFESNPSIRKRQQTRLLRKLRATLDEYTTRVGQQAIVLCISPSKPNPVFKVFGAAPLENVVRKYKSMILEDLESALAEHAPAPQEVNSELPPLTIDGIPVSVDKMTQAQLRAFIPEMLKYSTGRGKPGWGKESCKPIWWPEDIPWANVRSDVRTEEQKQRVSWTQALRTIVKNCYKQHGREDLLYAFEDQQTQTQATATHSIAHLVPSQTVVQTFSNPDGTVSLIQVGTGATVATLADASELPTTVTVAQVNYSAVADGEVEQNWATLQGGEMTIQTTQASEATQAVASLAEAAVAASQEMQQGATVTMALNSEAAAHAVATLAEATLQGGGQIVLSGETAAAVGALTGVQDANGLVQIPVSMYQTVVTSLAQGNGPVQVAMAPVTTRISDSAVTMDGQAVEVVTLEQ
Chain of Myc proto-oncogene protein (Homo sapiens) (P01106 whole entry, looked up, the tested form may be a part): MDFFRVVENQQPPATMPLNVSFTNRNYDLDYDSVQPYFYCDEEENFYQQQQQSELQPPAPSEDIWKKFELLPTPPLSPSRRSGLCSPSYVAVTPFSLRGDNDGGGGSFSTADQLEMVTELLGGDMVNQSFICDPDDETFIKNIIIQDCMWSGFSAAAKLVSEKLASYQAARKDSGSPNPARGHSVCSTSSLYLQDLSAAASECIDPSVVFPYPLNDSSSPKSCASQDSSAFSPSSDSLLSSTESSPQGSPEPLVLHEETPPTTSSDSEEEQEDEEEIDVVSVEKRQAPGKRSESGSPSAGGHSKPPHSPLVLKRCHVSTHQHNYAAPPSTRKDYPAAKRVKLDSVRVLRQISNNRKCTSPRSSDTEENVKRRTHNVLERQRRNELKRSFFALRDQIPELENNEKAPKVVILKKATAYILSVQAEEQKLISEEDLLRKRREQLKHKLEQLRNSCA
Chain of Hepatocyte nuclear factor 4-alpha (Homo sapiens) (P41235 whole entry, looked up, the tested form may be a part): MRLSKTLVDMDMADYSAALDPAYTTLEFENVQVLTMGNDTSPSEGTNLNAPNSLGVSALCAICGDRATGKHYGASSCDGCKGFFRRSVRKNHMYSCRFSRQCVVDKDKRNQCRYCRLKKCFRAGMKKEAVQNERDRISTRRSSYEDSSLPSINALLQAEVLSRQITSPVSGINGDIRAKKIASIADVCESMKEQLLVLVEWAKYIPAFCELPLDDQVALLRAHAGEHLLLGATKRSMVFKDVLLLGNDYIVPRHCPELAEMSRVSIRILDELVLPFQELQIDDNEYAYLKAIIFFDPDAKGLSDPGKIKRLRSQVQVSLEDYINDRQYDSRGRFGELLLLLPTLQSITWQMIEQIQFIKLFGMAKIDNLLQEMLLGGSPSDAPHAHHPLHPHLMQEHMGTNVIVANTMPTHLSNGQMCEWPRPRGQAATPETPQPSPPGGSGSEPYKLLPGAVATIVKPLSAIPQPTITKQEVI
Chain of human Peroxisome Proliferator-activated Receptor delta (PPARd), PPARD (gene 5467) (Q03181 whole entry, looked up, the tested form may be a part): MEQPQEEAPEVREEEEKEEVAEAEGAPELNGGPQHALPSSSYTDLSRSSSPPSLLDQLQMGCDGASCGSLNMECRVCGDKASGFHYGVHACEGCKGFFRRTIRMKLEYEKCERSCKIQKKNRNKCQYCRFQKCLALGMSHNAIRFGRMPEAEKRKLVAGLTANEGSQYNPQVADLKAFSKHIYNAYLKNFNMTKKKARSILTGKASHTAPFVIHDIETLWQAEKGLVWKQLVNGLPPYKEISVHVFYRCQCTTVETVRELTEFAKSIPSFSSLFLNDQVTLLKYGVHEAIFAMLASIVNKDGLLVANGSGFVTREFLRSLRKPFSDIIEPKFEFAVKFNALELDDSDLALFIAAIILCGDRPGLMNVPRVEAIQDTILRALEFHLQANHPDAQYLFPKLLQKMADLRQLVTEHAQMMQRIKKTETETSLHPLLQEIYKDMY
Chain of Cellular tumor antigen p53 (Homo sapiens) (P04637 whole entry, looked up): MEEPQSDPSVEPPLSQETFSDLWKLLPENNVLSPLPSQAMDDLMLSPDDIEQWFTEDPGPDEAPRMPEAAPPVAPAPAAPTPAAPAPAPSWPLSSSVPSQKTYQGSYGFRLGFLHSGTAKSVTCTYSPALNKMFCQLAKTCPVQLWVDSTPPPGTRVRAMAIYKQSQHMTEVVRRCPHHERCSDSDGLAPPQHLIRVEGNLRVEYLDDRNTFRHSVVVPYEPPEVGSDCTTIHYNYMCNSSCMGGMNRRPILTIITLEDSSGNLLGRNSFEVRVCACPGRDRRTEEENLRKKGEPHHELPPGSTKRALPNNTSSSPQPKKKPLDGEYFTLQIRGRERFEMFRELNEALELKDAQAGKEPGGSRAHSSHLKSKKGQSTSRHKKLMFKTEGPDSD

Take `NNC(=S)NN`: the outcome in test [1], in [2], in test [3], in test [4], in test [5] and in [6] was inactive. For the same molecule, the call in test [7], in [8], in [9] and in test [10] was inactive.
On to `C=CC(=O)OCCCCCC(C)C`, for which the call in [11], in test [12], in [3], in test [4], in [5] and in [6] was inactive. The result in [7], in test [9], in test [10], in [13], in [14] and in test [15] was inactive. Besides, the result in test [16], in test [17] and in [18] was inactive.
As usually defined, the AC50 is the concentration giving half of the maximal activity seen. Regarding `C[C@]12CCC(=O)C[C@@H]1CC[C@@H]1[C@@H]2CC[C@]2(C)[C@@H](O)CC[C@@H]12`, the molecule was called inactive in [1], in test [2], in test [3], in test [4], in test [5] and in test [6]. For the same molecule, the outcome in [7], in [9], in test [10], in [13], in test [16] and in test [17] was inactive. The outcome in test [19] was inactive. Also, the AC50 in [7] was 57.9 µM (active); in test [9], 86.1 µM (active); in test [10], 51.4 µM (active); in test [14], 18.6 µM (active).
On to `Cc1ccccc1C(=O)Nc1cccc(OC(C)C)c1`, for which the molecule was classed as inactive in test [11], in [2], in [3], in test [4], in [5] and in [6]. Also, the outcome in [7], in test [9], in [10] and in [18] was inactive. In [8], the AC50 was 57.3 µM (active).
As to `N#CCCO`, the outcome in test [11], in [3], in test [4], in [5], in test [6] and in test [7] was inactive. Also, the call in test [8], in test [9], in test [10] and in [17] was inactive.
As to `CC(C)CCCCCCOC(=O)c1ccccc1C(=O)OCCCCCCC(C)C`, the call in [11], in test [3], in [4], in test [5], in test [6] and in [7] was inactive. For the same molecule, the molecule was called inactive in test [9], in test [10], in test [13], in test [14], in [15] and in test [16]. The molecule was called inactive in [17] and in test [18].
As to `CC(Br)C(=O)O` (configuration not stated), the molecule was classed as inactive in test [11], in test [2], in test [3], in [4], in test [5] and in [6]. The molecule was classed as inactive in test [7], in test [8], in test [10] and in test [18].
With `O=C(O)Cc1ccccc1`, the molecule was called inactive in test [11], in test [3], in [4], in test [5], in test [6] and in test [7]. Besides, the AC50 in test [8] is 25.9 µM (active).
With `C=CCc1ccc(OC)cc1`, the molecule was classed as inactive in test [1], in test [2], in test [12], in test [3], in test [4] and in [5]. In addition, the molecule was classed as inactive in [6], in test [7], in [8], in test [9] and in [17].
As for `CCOP(=O)(CN(CCO)CCO)OCC`, the molecule was called inactive in test [1], in test [2], in test [12], in [3], in [4] and in test [5]. Besides, the outcome in test [6], in test [7], in test [8], in test [10] and in test [18] was inactive.
As for `ClCC(Cl)CCl`, the call in test [1], in [2], in test [12], in test [3], in test [4] and in test [5] was inactive. Besides, the outcome in [6], in [8], in test [9], in test [10], in test [13] and in test [14] was inactive. Also, the outcome in test [16] and in test [18] was inactive.
`COC(=O)Cc1ccccc1`: the molecule was called inactive in test [1], in test [2], in test [12], in [3], in [4] and in test [5]. For the same molecule, the call in [6], in test [10], in [13], in test [14], in test [15] and in test [16] was inactive. The result in test [17] and in test [18] was inactive.
On to `C=C(C)C#N`, for which the molecule was classed as inactive in test [11], in [2], in test [3], in test [4], in test [5] and in test [6]. In addition, the result in test [9] and in [10] was inactive.
